Rows were chosen to be rich in hits. Some 4.6% of all compounds tested hit in one or more screens of this group.
TRHR ag: qHTS for Small Molecule Agonists and Allosteric Enhancers of Human TRH Receptor: Primary Screen for Agonists. Thyrotropin-releasing hormone receptor (Homo sapiens), P34981. TRHR cells, calcium flux fluo-8, FDSS agonist mode. activation, % at 2 µM. 360,000 tested, 0.18% active; note: 0% is about no effect
Target sequence (P34981 whole entry, looked up): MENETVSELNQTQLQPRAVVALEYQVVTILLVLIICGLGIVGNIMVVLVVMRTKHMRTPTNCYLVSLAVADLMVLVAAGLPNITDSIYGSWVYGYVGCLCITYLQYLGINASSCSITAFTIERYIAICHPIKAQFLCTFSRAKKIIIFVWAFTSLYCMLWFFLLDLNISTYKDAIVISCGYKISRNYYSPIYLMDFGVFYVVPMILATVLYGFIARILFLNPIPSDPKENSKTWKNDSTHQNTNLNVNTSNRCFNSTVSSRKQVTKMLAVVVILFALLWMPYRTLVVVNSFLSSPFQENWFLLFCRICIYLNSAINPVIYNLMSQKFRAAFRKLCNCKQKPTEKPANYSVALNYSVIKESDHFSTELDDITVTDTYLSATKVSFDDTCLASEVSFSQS
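Fluo-8-loaded TRHR cells; 10 s baseline, compound added, kinetic Ca2+ fluorescence read 1/s, agonist mode.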
D1 agonist: Allosteric Agonists of the Human D1 Dopamine Receptor: qHTS; activation, % at 2 µM; 360,000 tested, 1% active; AID 504660, 2011; D(1A) dopamine receptor (Homo sapiens), P21728; HEK293 T-REx D1 cells, calcium flux, agonist mode; note: 0% is about no effect
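Inducible HEK293 T-REx D1 cells, force-coupled to calcium signalling, were plated at 4000 cells/well with tetracycline and held overnight at 30 C. After no-wash calcium dye loading, compound-evoked calcium rise over 180 s flagged agonists.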
D1 potentiator: Potentiators of Human D1 Dopamine Receptor: qHTS; 360,000 tested, 0.036% active; potentiation, % at 10 µM; D(1A) dopamine receptor (Homo sapiens), P21728; AID 504651, 2011; HEK293 TREx D1 cells, calcium flux, dopamine EC20 potentiation; in the data active = potentiation above about 30%; note: 0% is about no effect
TRHR PAM: qHTS for Small Molecule Agonists and Allosteric Enhancers of Human TRH Receptor: Primary Screen for Enhancers. TRHR cells, fluo-8 calcium fluorescence, EC20 TRH enhancement. 360,000 tested, 0.66% active. AID 493056, 2011. enhancement, % at 2 µM; in the data active = enhancement above about 30%; note: 0% is about no effect
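Enhancer read-out: after compound pinning and an initial kinetic agonist-mode read, an EC20 of TRH (10 nM final) was injected and fluo-8 calcium signal (Ex 480/Em 530) followed at 1 s/cycle for 100 cycles in TRHR-expressing cells.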
D1 antag: Antagonist of Human D 1 Dopamine Receptor: qHTS; activity change, negative = inhibition, % at 10 µM; 360,000 tested, 3.2% active; HEK293 TREx D1 cells, calcium flux, dopamine EC80; stronger effect = lower value; D(1A) dopamine receptor (Homo sapiens), P21728; in the data active = activity change below about -30%; note: % is set by controls: 0 for no effect and ±100 for the full control effect
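Tetracycline-induced HEK293 T-REx cells with force-coupled D1 receptor were loaded with a no-wash calcium dye. Compound was added after a 10 s baseline and read kinetically for 180 s; EC80 dopamine was then added and calcium flux followed another 180 s.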
* hit, by the source's call; · = not tested or not shown. Cut-off read from the data, not from the text of the source, unless noted: active = activation above about 30%; inactive = the rest.

SMILES	TRHR ag	D1 agonist	D1 potentiator	TRHR PAM	D1 antag
CC(=O)Nc1nc(-c2ccc([N+](=O)[O-])cc2)cs1	0.1	-0.6	-5.0	3.1	-9.2
O=C(NNc1c([N+](=O)[O-])cc(C(F)(F)F)cc1[N+](=O)[O-])c1ccco1	2.3	21.0	4.6	-4.0	-35.9*
Cc1ccc(Cl)cc1NC(=O)CCS(=O)(=O)c1ccc2c(c1)n(C)c(=O)c(=O)n2C	-1.2	1.6	0.2	23.9	-34.9*
CSc1ccccc1OCc1cc(C(=O)N[C@H]2CCCCNC2=O)no1	-0.9	0.7	-3.7	-7.2	0.8
CC(C)Cn1c(-c2ccc(Br)cc2)c[nH]c1=S	0.0	42.8*	-11.9	4.4	41.3
Cc1cc(OC(=O)c2c(Cl)cc(Cl)cc2Cl)nc(C)n1	-0.8	1.4	1.9	-2.2	14.7
CCOCCNC(=O)c1ccccc1C(=O)NCCOCC	0.0	1.2	-2.8	-3.4	-7.8
CCn1cc(S(=O)(=O)c2ccccc2)c(=O)c2cc(F)c(F)cc21	-0.4	1.4	2.1	43.3*	-6.8
CCc1ccc(S(=O)(=O)Nc2ccc(Br)cn2)cc1	-1.3	-4.0	-5.0	0.0	-30.1*
Cc1ccc(NC(=O)C2(c3ccc([N+](=O)[O-])cc3)CCCC2)cc1	4.7	22.7	4.6	33.3*	3.2
CCN1CCN(C(=O)c2cc(S(=O)(=O)Nc3ccc(S(C)(=O)=O)cc3)ccc2Cl)CC1	-0.4	1.4	-4.7	-21.2	-47.2*
Cc1ccc(N2CCn3c2nc2c3c(=O)n(C/C=C/c3ccccc3)c(=O)n2C)cc1C	-0.4	-1.0	-2.4	-6.2	12.4
COc1ccc(-c2nc(CN3CCC(C(=O)NCc4ccc(F)cc4)CC3)c(C)o2)cc1OC	-0.3	0.3	-2.6	0.3	-1.3
COc1ccc2c(c1O)-c1ccccc1CCN(C)C2	0.0	-0.1	-2.0	-1.5	-16.2
COCCCNCCOc1ccccc1-c1ccccc1	0.1	14.4	-9.1	-1.1	-44.1*
COc1ccc(Cl)cc1N/C(N)=N/c1nc(C)cc(C)n1	2.5	11.8	-6.0	-2.1	-69.5*
Cc1cc(OCc2ccc(C(=O)n3cccn3)o2)ccc1Cl	-0.6	6.7	-8.6	11.5	-3.1
Cc1cc(C(=O)NCc2ccccc2C)c2c(C)nn(-c3cccc(F)c3)c2n1	-0.1	4.3	-7.0	10.7	-46.1*
O=C(NCCc1ccc(Cl)cc1Cl)c1cncc(Br)c1	-0.6	4.4	-12.3	8.0	-38.1*
Cc1nn(Cc2c(F)c(F)c(F)c(F)c2F)c(C)c1NC(=O)c1ccc(COc2ccccc2Cl)cc1	-0.1	5.8	-9.4	-1.8	-33.8*
Cn1cccc1CNC(=S)Nc1ccccc1Cl	-0.1	4.4	-10.2	-9.6	-41.6*
CCCOC(=O)CCCN1C(=O)/C(=C2\SC(=S)N(CCCC(=O)OCCC)C2=O)SC1=S	1.4	8.8	2.5	-2.3	-16.5
Cc1cc(C)c(NC(=O)CCCn2c(C)c3cnn(-c4ccccc4)c(=O)c3c2C)c(C)c1	-0.6	13.3	-2.5	5.2	-9.9
CCC1CCC(C(=O)NC(C(=O)Nc2cccc(OC)c2)C(C)C)CC1 (stereo unspecified)	-0.1	4.4	-0.8	-9.4	-32.0*
C=CCn1c(SCC(=O)Nc2ccc(O)cc2)nc2sc(CC)cc2c1=O	-0.8	-0.2	-1.7	7.0	-31.5*
SMILES	TRHR ag	D1 agonist	D1 potentiator	TRHR PAM	D1 antag
O=C(N/N=C\c1c(O)ccc2ccccc12)c1ccc(Cn2cccn2)o1	10.2	28.7	-2.7	1.4	-30.2*
COc1ccc(-n2nc(C(=O)O)c3csc(N)c3c2=O)cc1	-1.3	0.7	3.6	1.7	4.2
Cc1cc(C)c2nc(N(Cc3cccnc3)C(=O)Cc3ccccc3)sc2c1	0.2	-0.2	-1.7	0.3	·
CCSc1nnc([C@H](Cc2ccccc2)NC(=O)OC(C)(C)C)o1	-0.8	1.2	-0.8	-4.5	·
COC(=O)C1CCCCN1C(=O)c1cc(COc2cccc3cnccc23)on1 (stereo unspecified)	1.9	22.9	-6.3	-3.1	-42.6*
COc1ccc(-c2[nH]ncc2C(=O)NCc2cccc(F)c2)cc1	-0.5	0.7	2.8	37.3*	14.6
Cn1nc(-c2ccc(C(=O)Nc3cccc(Cl)c3)cc2)c2ccccc2c1=O	0.1	-0.5	-5.9	-3.5	-36.5*
CC1CCN(Cc2ccc(-c3nnn(CC(=O)NC4CCCCC4)n3)cc2)CC1	-0.2	-1.3	-1.2	-4.7	-19.4
O=C(NC1CCN(Cc2ccccc2)C1)c1cc(COc2ccc(F)cc2F)on1 (stereo unspecified)	-0.1	11.0	-3.5	31.0*	2.0
CC(=O)N1N=C(c2ccc(NS(=O)(=O)c3ccccc3)cc2)CC1c1ccco1 (stereo unspecified)	0.1	0.1	0.1	-3.8	-36.0*
Cc1noc(C)c1CSCC(=O)N(C)CC(=O)Nc1ccc(Cl)cc1	-0.4	3.0	-8.2	-3.3	-44.2*
O=C(O)c1cc(S(=O)(=O)Nc2cccc3ccccc23)c(Cl)cc1Cl	-0.2	0.2	-1.4	0.7	-7.7
COc1ccc(C(C)=O)cc1CSc1ccc2c(c1)OCCO2	-1.5	22.5	-5.5	-5.9	-27.1
Cc1cc(Br)ccc1NC(=O)CN1C(=O)c2cccnc2Sc2ccccc21	0.4	0.7	-2.4	-2.2	4.9
COc1ccc2cc(C(c3nnnn3C(C)(C)C)N3CCc4ccccc4C3)c(=O)[nH]c2c1 (stereo unspecified)	-0.2	-0.4	-2.4	10.9	-45.0*
COC(=O)c1ccc(NC(=O)c2nn(C)c3c2COc2ccccc2-3)cc1	0.7	10.0	-3.7	-21.0	0.9
Cc1nnc(N2CCCC(C(=O)NCc3ccccc3F)C2)c2nn(-c3ccccc3)c(C)c12 (stereo unspecified)	-0.3	2.2	-2.8	-2.9	46.7
CCNS(=O)(=O)c1ccc(NC(=O)Nc2cc(C)ccc2OC)cc1	0.2	0.6	-17.3	-2.4	-37.0*
CNS(=O)(=O)c1cccc(C(=O)OC2CCOC2=O)c1 (stereo unspecified)	1.3	7.3	·	-3.2	-10.0
COC(=O)c1cc(S(=O)(=O)N2CCN(c3ccccc3)CC2)c[nH]1	0.8	15.6	-9.2	-2.5	-4.5
Cc1c(NC(=O)C(C)Sc2ncnc3ccccc23)c(=O)n(-c2ccccc2)n1C (stereo unspecified)	0.1	3.3	4.5	-2.6	-3.8

Bioassay records as filed in PubChem BioAssay.
